Rows were chosen to be rich in hits. Some 1.7% of all compounds tested hit in one or more screens of this group.
m5-HT2A agonist: mouse HTR2A agonism via beta-arrestin recruitment | P35363 | CHO-K1 mHTR2A beta-arrestin complementation, luminescence; percent of 30 µM serotonin response | activation, % at 7.6 µM | hit rate 0.66% among 360,000 | AID 624169;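 active = activation above a run cutoff, the mean activation of all tested compounds plus 3 SD, cut at about 14% in these data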;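 also: 0% = plate median of compound wells and 100% = 30 µM serotonin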
CTSL1 counter: blocks F. hepatica cathepsin L1 in PFM18AAP counter-screen | recombinant F. hepatica cathepsin L1, Z-Leu-Arg-MCA fluorescence | AID 1906 | hit rate 0.49% among 300,000 | inhibition, % at 5.96 µM;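 active = inhibition above the mean of all tested compounds plus 3 SD, set per screening campaign, cut at about 17% in these data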;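 also: 0% = plate median of test compound wells and 100% = 1 µM Z-Phe-Ala-diazomethylketone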
LANA-H2A inh: blocks KSHV LANA binding to histone H2A/H2B; Q9QR71; cell-free LANA-H2A/H2B peptide, fluorescence polarization; inhibition, % (no concentration beside the values); hit rate 0.6% among 320,000; AID 2629; in the data active = inhibition mostly above about 10%, no sharp cut-off; inactive = mostly below about 6.7%
HDAC3 inh: inhibitors of human histone deacetylase 3 | O15379 | recombinant HDAC3, fluorogenic peptide/trypsin coupled, fluorescence | inhibition, % at 8.3 µM | hit rate 0.15% among 320,000 | AID 2718; in the data active = inhibition above about 26%, passing the limit was not always enough
Target sequence (O15379 whole entry, looked up): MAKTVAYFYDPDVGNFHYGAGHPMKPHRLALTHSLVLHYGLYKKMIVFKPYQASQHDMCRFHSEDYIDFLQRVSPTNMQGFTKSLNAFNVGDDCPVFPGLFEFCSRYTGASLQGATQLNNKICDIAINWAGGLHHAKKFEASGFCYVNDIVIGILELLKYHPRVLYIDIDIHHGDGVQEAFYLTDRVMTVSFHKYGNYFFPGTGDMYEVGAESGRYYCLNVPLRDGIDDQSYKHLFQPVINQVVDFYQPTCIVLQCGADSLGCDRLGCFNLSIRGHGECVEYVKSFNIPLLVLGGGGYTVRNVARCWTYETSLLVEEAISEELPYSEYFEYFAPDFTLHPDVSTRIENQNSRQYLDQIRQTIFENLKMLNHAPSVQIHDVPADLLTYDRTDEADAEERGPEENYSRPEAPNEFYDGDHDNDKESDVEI
The depositor's hits bear a star; x = no result shown; + = active, no number; ! = not confirmed by another sample.

SMILES | m5-HT2A agonist | CTSL1 counter | LANA-H2A inh | HDAC3 inh
CCCN(CCC)C(=O)C1CC(=O)OC12CCCCC2 (configuration not stated) | 3 | 10 | 13* | 4
CCCCCCCCCCCCCCCC[n+]1ccc(/C=N/O)cc1 | 5 | 4 | 13* | 9
O=C(CCNC(=O)N1CC(=O)Nc2ccccc21)Nc1ccc(Br)cc1F | -2 | -5 | -5 | 1
C/C(=N\Nc1ccc([N+](=O)[O-])cc1)c1ccc(C#N)cc1 | 3 | 5 | 1 | x
Fc1c(F)c(F)c(N/N=C/c2c[nH]c3ccccc23)c(F)c1F | 0 | 4 | -3 | 32*
CSc1c(C#N)c(N)c(C#N)c2c1COC(C)(C)C2 | 3 | 17* | 6 | 4
CC(=O)Cn1ncc(N(C)Cc2ccccc2)c(Cl)c1=O | 3 | 2 | 1 | -2
COc1ccc(-n2nnnc2SC(C)C(=O)NC2CCCC2)cc1 (configuration not stated) | 0 | x | 3 | 5
CCN(CC)CC(=O)Nc1ccc(C)cc1C(=O)c1ccccc1 | -2 | 2 | -5 | -8
Cn1c(=NC(=O)C2=NNC(=O)CC2)sc2ccccc21 | 2 | 3 | 15* | 6
COc1ccc(S(=O)(=O)N2CCCCC2)cc1NC(=O)CCc1nc2ccccc2c(=O)[nH]1 | -1 | 28* | -2 | -3
COc1cc(-c2ccc3c(=O)c4ccccc4sc3c2)cc(OC)c1OC | -4 | x | 3 | -6
Cc1ccc2c(cnn2C(=O)CCCC(=O)NCc2ccc(F)cc2)c1 | 0 | 87* | 0 | 6
Cc1ccc(S(=O)(=O)N2CCCCC2)cc1NC(=O)CCc1nc2ccccc2c(=O)[nH]1 | -1 | -6 | -3 | 0
Cc1oc(=O)c(NC(=O)c2ccccc2)cc1C(=O)c1ccccc1 | -2 | 35* | 0 | 0
O=C(Nc1ccccc1C(=O)O)c1cccc(NS(=O)(=O)c2ccc(Br)cc2)c1 | 5 | 0 | 1 | -1
O=C1N=c2ccc(Br)cc2=C1c1sc(=S)n(NS(=O)(=O)c2ccccc2)c1O | 2 | 28* | 1 | 6
COCCCNC(=O)Cn1cnc2c(OCc3ccccc3)ncnc21 | 0 | x | 194* | -5
Cc1ccc(NC(=O)COc2coc(CN3CCc4ccccc43)cc2=O)cc1Cl | -6 | 1 | x | x
CCCCNC(=O)Nc1nc(SCC(=O)OCC)n[nH]1 | 0 | 1 | -1 | 5
CC1(C)CC2CC(C)(CN2/C=C2/CCCCC2=O)C1 (configuration not stated) | 0 | 4 | -1 | 2
Cc1ccc(N2C(=O)N(CC(=O)Nc3ccc(C)c(C)c3[N+](=O)[O-])C(=O)C2C)cc1 (configuration not stated) | 4 | 3 | 130* | 1
CCOc1cc(N2CCOCC2)c(OCC)cc1NC(=O)CN1C(=O)NC2(CCCCC2)C1=O | 5 | x | -5 | -1
N#Cc1ccc(NC(=O)C2=COCCO2)cc1 | 0 | x | -3 | 5
Cc1nc2nc[nH]n2c(=O)c1CCOC(=O)c1ccccc1F | -2 | -11 | 10* | 1
SMILES | m5-HT2A agonist | CTSL1 counter | LANA-H2A inh | HDAC3 inh
C=CCNc1nc(-c2ccc(Cl)cc2)cs1 | -3 | 25* | -2 | 0
CCCCn1c(=O)[nH]c2nc3cc(N)ccc3nc2c1=O | -2 | 1 | 85* | 5
COC(=O)c1cc(NC(=O)COC(=O)C2COc3ccccc3O2)cc(C(=O)OC)c1 (configuration not stated) | -4 | x | 1 | 2
O=C(NCCc1cn[nH]c1)c1ccc2oc(CCc3ccccc3)nc2c1 | -1 | x | x | x
COc1cccc(-c2noc(C(C)n3nc(C)c([N+](=O)[O-])c3C)n2)c1 (configuration not stated) | 0 | 18* | -3 | 3
Cc1ccc2nc(-c3ccc(C#N)cc3)c(Cc3ccccc3)n2c1 | -6 | x | x | x
O=C(CNC(=O)c1ccccc1)OC(C(=O)c1ccccc1)c1ccccc1 (configuration not stated) | -6 | 18* | 3 | -2
CS(=O)(=O)N1CCN(C(=O)c2cc(-c3ccccc3)nc3ccccc23)CC1 | 0 | 0 | 9.7* | -4
CC(Oc1ccc(Cl)cc1)c1ccnn1S(=O)(=O)c1ccc(Cl)cc1 (configuration not stated) | -5 | 4 | -3 | 8
COc1ccc(/C=C2\C(=O)NC(=S)N2C(=O)c2ccc(F)cc2)cc1 | -2 | 5 | + | 1
O=C(COC(=O)c1ccc(O)cc1O)c1ccc2c(c1)OCO2 | 8 | 1 | 56* | 5
O=C(CCN1C(=O)NC2(CCCC2)C1=O)Nc1cccc(S(=O)(=O)N2CCOCC2)c1 | 2 | x | -1 | -1
OCC[C@@H]1C[C@@H](O)[C@H](O)[C@]2(Cc3ccccc3CCO2)O1 | 6 | -1 | -3 | 5
Cc1[nH]c(=O)c(C#N)c(C)c1[N+](=O)[O-] | 2 | -2 | 13* | -9
NC(=S)N/N=C/c1cccc(O)c1O | 2 | 1 | 0 | 1
CCn1cc(C(=O)OCC(=O)Nc2c(C)cccc2C)c(=O)c2ccc(C)nc21 | -3 | 2 | 5 | -4
O=C(CSCc1ccco1)c1ccc(Cl)s1 | x | -1 | 1 | 90*
CCn1cc(C(=O)OCC(=O)NCc2ccccc2Cl)c(=O)c2ccc(C)nc21 | 0 | 17* | 2 | 0
CN(Cc1nc(Cc2ccccc2F)no1)[C@@H]1CS(=O)(=O)C[C@H]1O | 8 | 0 | -1 | -4
COc1ccc(CCNC(=O)c2ccc(Cl)c(S(=O)(=O)N3CCCC3)c2)cc1 | -2 | x | x | x
Cc1ccc(/C=C/C(=O)NCc2cccs2)cc1 | 1 | 5 | 5 | 1
Cc1ccc(CC(NC(=O)c2ccc(C)cc2)C(=O)O)cc1 (configuration not stated) | -1 | x | x | x
Brc1cccc(-c2n[nH]c(-c3ccccc3)n2)c1 | 4 | 3 | 17* | 5
COc1cccc2cc(C(C)N(CCCN3CCOCC3)C(=S)Nc3cccc(C)c3)oc12 (configuration not stated) | -9 | -6 | 13* | 0
Cn1c(Cn2nnc3ccccc32)nnc1SCC(=O)N1c2ccccc2Sc2ccccc21 | 2 | 17* | -3 | -2
Oc1c(Br)cc(CNC2CCCCC2)cc1Br | -6 | x | x | x
CC12CCC(=O)N1C(C(=O)Oc1cccc(F)c1)CS2 (configuration not stated) | 5 | x | x | x
COc1cc(/C=C2\S/C(=N/S(=O)(=O)Cc3ccccc3)NC2=O)c([N+](=O)[O-])cc1OC | -5 | 2 | -3 | 5
CC(C)(C)Nc1nc(SCc2ccccc2)nc(N2CCOCC2)n1 | -5 | 19* | 4 | 7
O=C(Nc1cccc(C(F)(F)F)c1)c1ccc2nc(-c3ccco3)c(-c3ccco3)nc2c1 | 16* | 2 | 0 | 1
